Measurements as given in article PMC8384837, “Expanding the binding specificity for RNA recognition by a PUF domain”.

How the values were obtained:
Experiment in all cases: yeast three-hybrid, YBZ-1, SC-Leu-His + 0.5 mM 3-AT, 4 days
Conditions in all cases: tags: N-Gal4 AD-HA kept; label: inside an RPR1-promoter hybrid RNA with tandem MS2 sites; ssRNA
PUM1 PUF domain R3-SQQ = PUM1 PUF domain R3-SQQ (Homo sapiens, UniProt Q14671 828-1176, C935S;R936Q)
Method in brief: (§1)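 A centromeric plasmid in strain YBZ-1 co-expressed Pumilio-1 PUF domain libraries, randomized at the three base-contacting residues of each repeat, with matching RNA elements; the strain carries a LexA–MS2 coat fusion and a HIS3 reporter. After four days on SC-Leu (input) or SC-Leu-His + 0.5 mM 3-AT (selection), the repeat regions were PCR-amplified and Illumina-sequenced. The interaction score is the log change in variant frequency from input to selection, using log2 and a pseudocount of 1 where absent.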

PUM1 PUF domain R3-FFS = PUM1 PUF domain R3-FFS (Homo sapiens, UniProt Q14671 828-1176, C935F;R936F;Q939S)
Method in brief: as §1

PUM1 PUF domain R4-WAS = PUM1 PUF domain R4-WAS (Homo sapiens, UniProt Q14671 828-1176, N971W;H972A;Q975S)
Method in brief: as §1

PUM1 PUF domain R4-RGG = PUM1 PUF domain R4-RGG (Homo sapiens, UniProt Q14671 828-1176, N971R;H972G;Q975G)
Method in brief: as §1

PUM1 PUF domain R4-EWH = PUM1 PUF domain R4-EWH (Homo sapiens, UniProt Q14671 828-1176, N971E;H972W;Q975H)
Method in brief: as §1

PUM1 PUF domain R7-KPL = PUM1 PUF domain R7-KPL (Homo sapiens, UniProt Q14671 828-1176, S1079K;N1080P;E1083L)
Method in brief: as §1

PUM1 PUF domain R7-RSQ = PUM1 PUF domain R7-RSQ (Homo sapiens, UniProt Q14671 828-1176, S1079R;N1080S;E1083Q)
Method in brief: as §1

PUM1 PUF domain R5-RCL = PUM1 PUF domain R5-RCL (Homo sapiens, UniProt Q14671 828-1176, C1007R;R1008C;Q1011L)
Method in brief: as §1

PUM1 PUF domain R5-RGE = PUM1 PUF domain R5-RGE (Homo sapiens, UniProt Q14671 828-1176, C1007R;R1008G;Q1011E)
Method in brief: as §1

PUM1 PUF domain R3-GRR = PUM1 PUF domain R3-GRR (Homo sapiens, UniProt Q14671 828-1176, C935G;Q939R)
Method in brief: as §1

PUM1 PUF domain R2-RKC = PUM1 PUF domain R2-RKC (Homo sapiens, UniProt Q14671 828-1176, N899R;Y900K;Q903C)
Method in brief: as §1

PUM1 PUF domain R8-TFR = PUM1 PUF domain R8-TFR (Homo sapiens, UniProt Q14671 828-1176, N1122T;Y1123F;Q1126R)
Method in brief: as §1

PUM1 PUF domain R7-QSG = PUM1 PUF domain R7-QSG (Homo sapiens, UniProt Q14671 828-1176, S1079Q;N1080S;E1083G)
Method in brief: as §1

PUM1 PUF domain R1-TGR = PUM1 PUF domain R1-TGR (Homo sapiens, UniProt Q14671 828-1176, S863T;R864G;Q867R)
Method in brief: as §1

PUM1 PUF domain R1-QFR = PUM1 PUF domain R1-QFR (Homo sapiens, UniProt Q14671 828-1176, S863Q;R864F;Q867R)
Method in brief: as §1

PUM1 PUF domain R1-KRK = PUM1 PUF domain R1-KRK (Homo sapiens, UniProt Q14671 828-1176, S863K;Q867K)
Method in brief: as §1

PUM1 PUF domain R8-HFN = PUM1 PUF domain R8-HFN (Homo sapiens, UniProt Q14671 828-1176, N1122H;Y1123F;Q1126N)
Method in brief: as §1

PUM1 PUF domain R5-QPI = PUM1 PUF domain R5-QPI (Homo sapiens, UniProt Q14671 828-1176, C1007Q;R1008P;Q1011I)
Method in brief: as §1

PUM1 PUF domain R3-YWF = PUM1 PUF domain R3-YWF (Homo sapiens, UniProt Q14671 828-1176, C935Y;R936W;Q939F)
Method in brief: as §1

PUM1 PUF domain R3-YRD = PUM1 PUF domain R3-YRD (Homo sapiens, UniProt Q14671 828-1176, C935Y;Q939D)
Method in brief: as §1

Sequence of PUM1 PUF domain R4-WAS (Q14671 828-1176 N971W/H972A/Q975S): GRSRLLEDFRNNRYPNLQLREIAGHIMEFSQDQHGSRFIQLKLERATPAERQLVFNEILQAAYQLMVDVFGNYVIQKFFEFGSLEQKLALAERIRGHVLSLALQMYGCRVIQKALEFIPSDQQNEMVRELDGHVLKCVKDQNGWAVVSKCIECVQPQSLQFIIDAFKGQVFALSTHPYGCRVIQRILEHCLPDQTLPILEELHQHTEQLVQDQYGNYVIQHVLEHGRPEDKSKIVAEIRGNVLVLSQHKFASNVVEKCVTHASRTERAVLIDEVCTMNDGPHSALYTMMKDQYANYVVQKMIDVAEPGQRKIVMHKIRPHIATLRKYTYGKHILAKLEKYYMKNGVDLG
Sequence of PUM1 PUF domain R3-FFS (Q14671 828-1176 C935F/R936F/Q939S): as the sequence (Q14671 828-1176 N971W/H972A/Q975S) above, with C108F, R109F, Q112S, W144N, A145H, S148Q counted along it
Sequence of PUM1 PUF domain R1-TGR (Q14671 828-1176 S863T/R864G/Q867R): as the sequence (Q14671 828-1176 N971W/H972A/Q975S) above, with S36T, R37G, Q40R, W144N, A145H, S148Q counted along it
Sequence of PUM1 PUF domain R4-RGG (Q14671 828-1176 N971R/H972G/Q975G): as the sequence (Q14671 828-1176 N971W/H972A/Q975S) above, with W144R, A145G, S148G counted along it
Sequence of PUM1 PUF domain R5-RGE (Q14671 828-1176 C1007R/R1008G/Q1011E): as the sequence (Q14671 828-1176 N971W/H972A/Q975S) above, with W144N, A145H, S148Q, C180R, R181G, Q184E counted along it
Sequence of PUM1 PUF domain R8-TFR (Q14671 828-1176 N1122T/Y1123F/Q1126R): as the sequence (Q14671 828-1176 N971W/H972A/Q975S) above, with W144N, A145H, S148Q, N295T, Y296F, Q299R counted along it
Sequence of PUM1 PUF domain R3-GRR (Q14671 828-1176 C935G/Q939R): as the sequence (Q14671 828-1176 N971W/H972A/Q975S) above, with C108G, Q112R, W144N, A145H, S148Q counted along it
Sequence of PUM1 PUF domain R5-RCL (Q14671 828-1176 C1007R/R1008C/Q1011L): as the sequence (Q14671 828-1176 N971W/H972A/Q975S) above, with W144N, A145H, S148Q, C180R, R181C, Q184L counted along it
Sequence of PUM1 PUF domain R3-YRD (Q14671 828-1176 C935Y/Q939D): as the sequence (Q14671 828-1176 N971W/H972A/Q975S) above, with C108Y, Q112D, W144N, A145H, S148Q counted along it
Sequence of PUM1 PUF domain R7-KPL (Q14671 828-1176 S1079K/N1080P/E1083L): as the sequence (Q14671 828-1176 N971W/H972A/Q975S) above, with W144N, A145H, S148Q, S252K, N253P, E256L counted along it
Sequence of PUM1 PUF domain R8-HFN (Q14671 828-1176 N1122H/Y1123F/Q1126N): as the sequence (Q14671 828-1176 N971W/H972A/Q975S) above, with W144N, A145H, S148Q, N295H, Y296F, Q299N counted along it
Sequence of PUM1 PUF domain R1-KRK (Q14671 828-1176 S863K/Q867K): as the sequence (Q14671 828-1176 N971W/H972A/Q975S) above, with S36K, Q40K, W144N, A145H, S148Q counted along it
Sequence of PUM1 PUF domain R3-SQQ (Q14671 828-1176 C935S/R936Q): as the sequence (Q14671 828-1176 N971W/H972A/Q975S) above, with C108S, R109Q, W144N, A145H, S148Q counted along it
Sequence of PUM1 PUF domain R5-QPI (Q14671 828-1176 C1007Q/R1008P/Q1011I): as the sequence (Q14671 828-1176 N971W/H972A/Q975S) above, with W144N, A145H, S148Q, C180Q, R181P, Q184I counted along it
Sequence of PUM1 PUF domain R7-QSG (Q14671 828-1176 S1079Q/N1080S/E1083G): as the sequence (Q14671 828-1176 N971W/H972A/Q975S) above, with W144N, A145H, S148Q, S252Q, N253S, E256G counted along it
Sequence of PUM1 PUF domain R1-QFR (Q14671 828-1176 S863Q/R864F/Q867R): as the sequence (Q14671 828-1176 N971W/H972A/Q975S) above, with S36Q, R37F, Q40R, W144N, A145H, S148Q counted along it
Sequence of PUM1 PUF domain R2-RKC (Q14671 828-1176 N899R/Y900K/Q903C): as the sequence (Q14671 828-1176 N971W/H972A/Q975S) above, with N72R, Y73K, Q76C, W144N, A145H, S148Q counted along it
Sequence of PUM1 PUF domain R4-EWH (Q14671 828-1176 N971E/H972W/Q975H): as the sequence (Q14671 828-1176 N971W/H972A/Q975S) above, with W144E, A145W, S148H counted along it
Sequence of PUM1 PUF domain R3-YWF (Q14671 828-1176 C935Y/R936W/Q939F): as the sequence (Q14671 828-1176 N971W/H972A/Q975S) above, with C108Y, R109W, Q112F, W144N, A145H, S148Q counted along it
Sequence of PUM1 PUF domain R7-RSQ (Q14671 828-1176 S1079R/N1080S/E1083Q): as the sequence (Q14671 828-1176 N971W/H972A/Q975S) above, with W144N, A145H, S148Q, S252R, N253S, E256Q counted along it

Sequence: GGCUAGAACUAGUGGAUCCCCCGGCGCCCGGCGGCUCGAGCCCGGGUAAGUGUAAAUAGUCUGCAUGCCGCCGGGCGCCAUGCCUGCAGGUCGACUCUAGAAAACAUG
- binding signal (PUM1 PUF domain R3-SQQ): 2.27 log2 enrichment (interaction score)
- binding signal (PUM1 PUF domain R3-FFS): 3.99 log2 enrichment (interaction score)
- binding signal (PUM1 PUF domain R4-WAS): 2.5 log2 enrichment (interaction score)
- binding signal (PUM1 PUF domain R4-RGG): 2.44 log2 enrichment (interaction score)

Sequence: GGCUAGAACUAGUGGAUCCCCCGGCGCCCGGCGGCUCGAGCCCGGGUAAGUGUACAUAGUCUGCAUGCCGCCGGGCGCCAUGCCUGCAGGUCGACUCUAGAAAACAUG
- binding signal (PUM1 PUF domain R4-WAS): 3.76 log2 enrichment (interaction score)
- binding signal (PUM1 PUF domain R4-RGG): 1.13 log2 enrichment (interaction score)
- binding signal (PUM1 PUF domain R4-EWH): 2.99 log2 enrichment (interaction score)

Sequence: GGCUAGAACUAGUGGAUCCCCCGGCGCCCGGCGGCUCGAGCCCGGGUAAGUCUAAAUAGUCUGCAUGCCGCCGGGCGCCAUGCCUGCAGGUCGACUCUAGAAAACAUG
- binding signal (PUM1 PUF domain R7-KPL): 2.86 log2 enrichment (interaction score)
- binding signal (PUM1 PUF domain R7-RSQ): 2.88 log2 enrichment (interaction score)

Sequence: GGCUAGAACUAGUGGAUCCCCCGGCGCCCGGCGGCUCGAGCCCGGGUAAGUGUAUAUAGUCUGCAUGCCGCCGGGCGCCAUGCCUGCAGGUCGACUCUAGAAAACAUG
- binding signal (PUM1 PUF domain R4-WAS): 4.67 log2 enrichment (interaction score)

Sequence: GGCUAGAACUAGUGGAUCCCCCGGCGCCCGGCGGCUCGAGCCCGGGUAAGUGUCAAUAGUCUGCAUGCCGCCGGGCGCCAUGCCUGCAGGUCGACUCUAGAAAACAUG
- binding signal (PUM1 PUF domain R5-RCL): 1.64 log2 enrichment (interaction score)
- binding signal (PUM1 PUF domain R5-RGE): 2.34 log2 enrichment (interaction score)

Sequence: GGCUAGAACUAGUGGAUCCCCCGGCGCCCGGCGGCUCGAGCCCGGGUAAGUGUAAUUAGUCUGCAUGCCGCCGGGCGCCAUGCCUGCAGGUCGACUCUAGAAAACAUG
- binding signal (PUM1 PUF domain R3-FFS): 5.05 log2 enrichment (interaction score)
- binding signal (PUM1 PUF domain R3-GRR): 2.87 log2 enrichment (interaction score)

Sequence: GGCUAGAACUAGUGGAUCCCCCGGCGCCCGGCGGCUCGAGCCCGGGUAAGUGUAAAGAGUCUGCAUGCCGCCGGGCGCCAUGCCUGCAGGUCGACUCUAGAAAACAUG
- binding signal (PUM1 PUF domain R2-RKC): 5.3 log2 enrichment (interaction score)

Sequence: GGCUAGAACUAGUGGAUCCCCCGGCGCCCGGCGGCUCGAGCCCGGGUAAGGGUAAAUAGUCUGCAUGCCGCCGGGCGCCAUGCCUGCAGGUCGACUCUAGAAAACAUG
- binding signal (PUM1 PUF domain R8-TFR): 2.97 log2 enrichment (interaction score)

Sequence: GGCUAGAACUAGUGGAUCCCCCGGCGCCCGGCGGCUCGAGCCCGGGUAAGUUUAAAUAGUCUGCAUGCCGCCGGGCGCCAUGCCUGCAGGUCGACUCUAGAAAACAUG
- binding signal (PUM1 PUF domain R7-QSG): 2.85 log2 enrichment (interaction score)

Sequence: GGCUAGAACUAGUGGAUCCCCCGGCGCCCGGCGGCUCGAGCCCGGGUAAGUGUAAAUCGUCUGCAUGCCGCCGGGCGCCAUGCCUGCAGGUCGACUCUAGAAAACAUG
- binding signal (PUM1 PUF domain R1-TGR): 2.65 log2 enrichment (interaction score)
- binding signal (PUM1 PUF domain R1-QFR): 7.18 log2 enrichment (interaction score)
- binding signal (PUM1 PUF domain R1-KRK): 4.04 log2 enrichment (interaction score)

Sequence: GGCUAGAACUAGUGGAUCCCCCGGCGCCCGGCGGCUCGAGCCCGGGUAAGCGUAAAUAGUCUGCAUGCCGCCGGGCGCCAUGCCUGCAGGUCGACUCUAGAAAACAUG
- binding signal (PUM1 PUF domain R8-HFN): 3.57 log2 enrichment (interaction score)
- binding signal (PUM1 PUF domain R8-TFR): 4.89 log2 enrichment (interaction score)

Sequence: GGCUAGAACUAGUGGAUCCCCCGGCGCCCGGCGGCUCGAGCCCGGGUAAGUGUUAAUAGUCUGCAUGCCGCCGGGCGCCAUGCCUGCAGGUCGACUCUAGAAAACAUG
- binding signal (PUM1 PUF domain R5-RCL): 2.91 log2 enrichment (interaction score)
- binding signal (PUM1 PUF domain R5-RGE): 0.96 log2 enrichment (interaction score)
- binding signal (PUM1 PUF domain R5-QPI): 3.43 log2 enrichment (interaction score)

Sequence: GGCUAGAACUAGUGGAUCCCCCGGCGCCCGGCGGCUCGAGCCCGGGUAAGUGUAAAUUGUCUGCAUGCCGCCGGGCGCCAUGCCUGCAGGUCGACUCUAGAAAACAUG
- binding signal (PUM1 PUF domain R1-TGR): 0.64 log2 enrichment (interaction score)

Sequence: GGCUAGAACUAGUGGAUCCCCCGGCGCCCGGCGGCUCGAGCCCGGGUAAGUGUAAGUAGUCUGCAUGCCGCCGGGCGCCAUGCCUGCAGGUCGACUCUAGAAAACAUG
- binding signal (PUM1 PUF domain R3-YWF): 3.54 log2 enrichment (interaction score)
- binding signal (PUM1 PUF domain R3-FFS): 6.93 log2 enrichment (interaction score)
- binding signal (PUM1 PUF domain R3-YRD): 3.85 log2 enrichment (interaction score)
- binding signal (PUM1 PUF domain R3-GRR): 0.8 log2 enrichment (interaction score)
